Assay [1] is described as follows: Nuclear factor erythroid 2-related factor 2/antioxidant responsive element (Nrf2/ARE) small molecule agonists: qHTS cell viability counter screen in human keratinocytes (AID 1919968; active = well fitted cell-killing curve with a large enough effect in the repeat runs; note: nearly all actives have a fitted effect of over 55% in size; note: potency is the fitted concentration of half-maximal effect). In outline:
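In human HaCaT keratinocytes stably expressing an ARE-driven luciferase, compound exposure lasted 23 h at 37 C under 5% CO2. Viable cells are quantified with a protease-based fluorogenic reagent (CellTiter-Fluor) read 1 h after addition.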
For orientation: In qHTS, concentration-response curves come from the screen itself.

A short description of assay [2]: Nuclear factor erythroid 2-related factor 2/antioxidant responsive element (Nrf2/ARE) small molecule agonists: luciferase reporter gene qHTS assay in human keratinocytes (AID 1919969). Note: nearly all actives have a fitted effect of over 35% in size. Note: potency is the fitted concentration of half-maximal effect.
Assay [3] has as its target Gonadotropin-releasing hormone receptor (Homo sapiens) (UniProt P30968). In words: Human gonadotropin-releasing hormone receptor (GnRHR) small molecule agonists, calcium flux assay in GnRHR-HEK293 cells (AID 1920063). Note: nearly all actives have a fitted effect of over 35% in size. In outline:
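Intracellular calcium rise is the read-out: engineered human GnRHR HEK293 cells, dye-loaded, are exposed to DMSO-dissolved compounds and fluorescence at Ex/Em 480/540 is tracked for 3 min.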

The nature of assay [4]: G protein-coupled receptor (GPCR) small molecule agonists, calcium flux assay: HEK293 wild type cell line counter screen (AID 1920065). In outline: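 Fluorescence intensity signals activation. After overnight (18 h) culture and a 1 h calcium dye load at 37 C, compounds are added by pin tool and the plate read at 480/540 nm for 3 min in 1 s steps.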
Assay [5] is described as follows: p53 small molecule agonists, cell-based qHTS assay with human liver microsomes: qHTS cell viability counter screen (AID 1963579). Note: nearly all actives have a fitted effect of over 45% in size. In a few lines: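 HLM-supplemented (0.5 mg/mL final) and NADPH-supplemented (0.5 mg/mL final) p53RE-bla cultures, 4,000 cells per well, were dosed with compounds in DMSO for 16 h at 37 C; luminescent ATP detection (CellTiter-Glo, 30 min, room temperature) quantified surviving cells.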

A short description of assay [6]: p53 small molecule agonists, cell-based qHTS assay with rat liver microsomes: qHTS cell viability counter screen (AID 1963580). Note: nearly all actives have a fitted effect of over 45% in size. In a few lines:
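After the beta-lactamase ratio was read, CellTiter-Glo was added to the same wells and luminescence measured at 30 min; cells had been treated 16 h at 37 C with compounds, rat liver microsomes and NADPH (0.5 mg/mL final each).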

Assay [7] can be described thus: p53 small molecule agonists, cell-based qHTS assay: qHTS cell viability counter screen (AID 1963581). Note: nearly all actives have a fitted effect of over 45% in size. Note: potency is the fitted concentration of half-maximal effect. In a few lines: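 Luminescence from CellTiter-Glo, reflecting ATP content, serves as the cytotoxicity measure; it is taken after the 2 h reporter substrate step in HCT-116 p53RE-bla cells dosed for 16 h at 37 C.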
The target of assay [8] is 5-hydroxytryptamine receptor 2A (Homo sapiens) (UniProt P28223). In words: 5-hydroxytryptamine receptor 2A (HTR2A) small molecule antagonists, cell-based qHTS assay (AID 1963586). Note: nearly all actives have a fitted effect of over 45% in size. In outline: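 CHO cells stably expressing human HTR2A were plated for 18 h at 37 C, then loaded with calcium dye for 1 h. Compounds were preincubated 5 min at room temperature before DOI (4 nM solution) was added. Kinetic fluorescence was read for 3 min.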

Assay [9] has the same target. Description: 5-hydroxytryptamine receptor 2A (HTR2A) small molecule agonists, cell-based qHTS assay (AID 1963587). Note: nearly all actives have a fitted effect of over 30% in size. In outline: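 CHO cells stably expressing human HTR2A, plated 18 h, loaded with calcium dye 1 h at 37 C. Agonist mode: compounds added and intracellular calcium fluorescence recorded kinetically for 2 min at 1 sec intervals.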
In assay [10] the target is Muscarinic acetylcholine receptor M1 (Homo sapiens) (UniProt P11229). Description: Cholinergic receptor muscarinic 1 (CHRM1) small molecule antagonists, cell-based qHTS assay (AID 1963588). Note: nearly all actives have a fitted effect of over 40% in size. In a few lines:
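Compounds were tested at 15 concentrations in three independent runs. Dye-loaded CHRM1-CHO cells were exposed 5 min at room temperature before stimulation by acetylcholine added at 50nM. Intracellular calcium was read kinetically on FDSS for 3 min.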

Assay [11] has the same target. In words: Cholinergic receptor muscarinic 1 (CHRM1) small molecule agonists, cell-based qHTS assay (AID 1963589). Note: nearly all actives have a fitted effect of over 35% in size. In a few lines:
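Fluorescent calcium dye reports M1 activation in stably transfected CHO cells. Compounds, 15 concentrations, added after 1 h dye loading at 37 C; kinetic reading at 1 sec intervals.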

Assay [12] can be described thus: cAMP Responsive Elements (CRE) small molecule agonists, cell-based qHTS assay (AID 1963590). In outline: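 Compound exposure lasted 3 h at 37 C/5% CO2 in CRE-bla HEK 293T cells grown in assay medium with 10% dialyzed FBS and 25 mM HEPES. Reporter signal came from LiveBLAzer B/G FRET substrate, 2 h, room temperature.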
Assay [13] in a line: cAMP Responsive Elements (CRE) small molecule antagonists, cell-based qHTS assay (AID 1963591; active = well fitted inhibition curve with a large enough effect in the signal ratio in the repeat runs, not every such curve was filed as active; the % refers to the signal ratio). In a few lines: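 Stimulation used NKH477 at a final 0.25 uM for 3 h in compound-treated CRE-bla HEK293T cells, seeded 18 h beforehand. Reporter activity was measured with LiveBLAzer B/G FRET substrate after 2 h at room temperature.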
Assay [14] addresses Beta-2 adrenergic receptor (Homo sapiens) (UniProt P07550). In words: Adrenergic beta2 receptor (ADRB2) small molecule antagonists, cell-based qHTS assay (AID 1963592). Note: series mostly up to about 92 µM; nearly all actives have a fitted effect of over 50% in size. In outline:
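Assay format: CHO-ADRB2 cells, 18-20hr seeding at 37C/5% CO2, then compound plus 1nM isoproterenol agonist mix for 0.5hr RT. Homogeneous time-resolved fluorescence cAMP detection after 1hr, expressed as 665/615 nm ratio.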

The target in assay [15] is D(2) dopamine receptor (Homo sapiens) (UniProt P14416). Description: Dopamine D2 receptor (DRD2) small molecule agonists, cell-based qHTS assay (AID 1963594). Note: nearly all actives have a fitted effect of over 35% in size. In a few lines: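 HEK293 cells stably expressing human DRD2, pre-treated with PDE inhibitor Ro20-1724 (0.1 mM final) and compound 10 min at room temperature, then stimulated with NKH477 (200nM […]) for 30 min. cAMP read by HTRF (665/620 nm).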

For assay [16] the target is unchanged. Description: Dopamine D2 receptor (DRD2) small molecule antagonists, cell-based qHTS assay (AID 1963595; active = well fitted inhibition curve with a large enough effect in the signal ratio in the repeat runs, with a control signal flat; the % refers to the signal ratio). In a few lines:
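Antagonist mode in DRD2-HEK293 cells: after compound addition with 0.1 mM Ro20-1724, cells received quinpirole (12 nM) and NKH477 (200 nM) for 30 min at room temperature; HTRF cAMP read after 1 h detection.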

Assay [17] is described as follows: p53 small molecule agonists, cell-based qHTS assay with rat liver microsomes (AID 1963578). In a few lines:
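Compound in DMSO added to p53RE-bla cells 5 h post-plating; rat microsomes/NADPH 0.5 mg/mL final; 16 h, 37 C; LiveBLAzer 2 h RT.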

Assay [18] addresses Beta-2 adrenergic receptor (Homo sapiens) (UniProt P07550). In words: Adrenergic beta2 receptor (ADRB2) small molecule agonists, cell-based qHTS assay (AID 1963593).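 Note: CHO cells stably overexpressing human ADRB2.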 In a few lines:
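CHO cells stably over-expressing ADRB2 were plated overnight at 37C, then dosed with compounds plus a stimulation mix containing 100uM IBMX and 25uM Ro-20-1724 for 0.5hr at room temperature. cAMP was measured by HTRF competition, 1hr.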

Assay [19] can be described thus: p53 small molecule agonists, cell-based qHTS assay (AID 1963582; active = well fitted activation curve with a large enough effect in the signal ratio in the repeat runs, not every such curve was filed as active; the % refers to the signal ratio). In outline: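 After plating, p53RE-bla cells sat 5 h in the incubator; compounds or DMSO vehicle were pinned in; a 16 h incubation at 37 C followed; FRET substrate was added and, 2 h later at RT, fluorescence was measured.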

Values without a mark were called inactive. Inconclusive results are not listed. Active and inactive are the calls of the source. Unless noted, calls come from the whole dose curve.

Our source for the Potency values is PubChem BioAssay (Tox21).

Beta-2 adrenergic receptor (Homo sapiens), sequence (P07550 whole entry, looked up): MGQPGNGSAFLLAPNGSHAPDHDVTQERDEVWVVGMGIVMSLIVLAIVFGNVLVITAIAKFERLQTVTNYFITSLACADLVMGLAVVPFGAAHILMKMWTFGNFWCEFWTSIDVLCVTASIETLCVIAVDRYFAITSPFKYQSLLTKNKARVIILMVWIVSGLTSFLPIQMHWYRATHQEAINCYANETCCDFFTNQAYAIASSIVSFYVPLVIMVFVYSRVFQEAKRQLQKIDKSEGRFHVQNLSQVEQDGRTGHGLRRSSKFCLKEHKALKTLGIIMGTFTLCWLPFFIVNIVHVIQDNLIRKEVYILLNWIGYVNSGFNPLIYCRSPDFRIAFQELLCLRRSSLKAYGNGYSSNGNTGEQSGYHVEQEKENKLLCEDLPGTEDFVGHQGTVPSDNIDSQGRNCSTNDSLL
D(2) dopamine receptor (Homo sapiens), sequence (P14416 whole entry, looked up): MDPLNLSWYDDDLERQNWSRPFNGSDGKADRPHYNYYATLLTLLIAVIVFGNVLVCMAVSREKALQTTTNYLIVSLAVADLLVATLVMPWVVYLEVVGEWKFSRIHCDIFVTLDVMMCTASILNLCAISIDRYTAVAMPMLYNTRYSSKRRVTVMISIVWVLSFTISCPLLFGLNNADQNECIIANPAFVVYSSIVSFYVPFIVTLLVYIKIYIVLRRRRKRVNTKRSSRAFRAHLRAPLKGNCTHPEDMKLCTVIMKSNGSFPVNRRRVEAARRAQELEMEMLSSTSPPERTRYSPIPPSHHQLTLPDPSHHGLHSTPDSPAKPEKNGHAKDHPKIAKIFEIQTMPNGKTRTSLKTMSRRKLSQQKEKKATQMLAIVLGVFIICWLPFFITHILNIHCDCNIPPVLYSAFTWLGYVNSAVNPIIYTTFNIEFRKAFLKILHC
5-hydroxytryptamine receptor 2A (Homo sapiens), sequence (P28223 whole entry, looked up): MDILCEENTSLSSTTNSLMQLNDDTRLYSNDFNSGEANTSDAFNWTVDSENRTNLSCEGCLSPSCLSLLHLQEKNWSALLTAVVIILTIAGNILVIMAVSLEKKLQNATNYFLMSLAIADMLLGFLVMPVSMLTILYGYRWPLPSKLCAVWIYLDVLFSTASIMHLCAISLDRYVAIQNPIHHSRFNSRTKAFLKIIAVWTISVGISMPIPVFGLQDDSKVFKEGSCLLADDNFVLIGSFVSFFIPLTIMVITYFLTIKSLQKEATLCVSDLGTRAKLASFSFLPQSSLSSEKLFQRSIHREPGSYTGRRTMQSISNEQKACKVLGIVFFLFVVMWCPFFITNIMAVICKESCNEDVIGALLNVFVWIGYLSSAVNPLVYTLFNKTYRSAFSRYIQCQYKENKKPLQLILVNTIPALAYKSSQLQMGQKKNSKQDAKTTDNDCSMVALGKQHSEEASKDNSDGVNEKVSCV
Muscarinic acetylcholine receptor M1 (Homo sapiens), sequence (P11229 whole entry, looked up): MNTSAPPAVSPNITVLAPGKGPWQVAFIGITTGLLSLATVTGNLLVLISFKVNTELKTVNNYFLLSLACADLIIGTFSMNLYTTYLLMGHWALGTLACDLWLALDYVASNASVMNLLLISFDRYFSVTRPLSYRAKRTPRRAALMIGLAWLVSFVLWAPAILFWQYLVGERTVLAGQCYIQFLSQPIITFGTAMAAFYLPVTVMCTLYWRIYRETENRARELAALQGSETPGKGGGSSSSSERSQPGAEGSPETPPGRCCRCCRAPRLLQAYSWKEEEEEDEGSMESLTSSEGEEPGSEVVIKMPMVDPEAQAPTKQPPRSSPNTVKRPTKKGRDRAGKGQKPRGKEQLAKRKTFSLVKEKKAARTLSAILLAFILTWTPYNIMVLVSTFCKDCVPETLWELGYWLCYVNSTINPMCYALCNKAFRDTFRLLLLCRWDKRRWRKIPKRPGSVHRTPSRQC
Gonadotropin-releasing hormone receptor (Homo sapiens), sequence (P30968 whole entry, looked up): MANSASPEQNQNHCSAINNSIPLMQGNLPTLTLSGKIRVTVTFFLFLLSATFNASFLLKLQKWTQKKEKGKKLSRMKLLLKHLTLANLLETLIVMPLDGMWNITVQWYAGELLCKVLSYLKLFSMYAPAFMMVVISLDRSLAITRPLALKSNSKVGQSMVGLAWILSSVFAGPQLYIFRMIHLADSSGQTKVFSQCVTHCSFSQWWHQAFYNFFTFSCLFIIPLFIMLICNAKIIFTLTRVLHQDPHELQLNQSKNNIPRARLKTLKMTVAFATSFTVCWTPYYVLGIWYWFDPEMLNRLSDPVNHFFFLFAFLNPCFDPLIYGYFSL

With `CNC(C)=O`, the Potency entry in assay [1], in assay [2], in assay [3], in assay [4], in [5] and in assay [6] was “inactive” in each case. Also, the Potency result in assay [7], in assay [8], in assay [9], in [10], in assay [11] and in [12] was “inactive” in each case. Also, the Potency entry in [13] and in [14] was “inactive” throughout.

Consider `CC1=CC(=O)CCC1`, for which the Potency entry in assay [1], in assay [2], in [3], in [4], in assay [5] and in assay [6] was “inactive” throughout. Besides, the Potency entry in assay [7], in [8], in assay [9], in assay [10], in [11] and in [12] was “inactive” in each case. In addition, the Potency result in [13], in assay [14], in assay [15] and in [16] was “inactive” each time.

Regarding `CC(C)(C)CC(C)(C)c1ccc(O)c(Cc2ccc(Cl)cc2Cl)c1`, the Potency in assay [1] is 8.41 µM (active); in assay [7], 8.9 µM (active). The Potency entry in [2], in assay [3], in assay [4], in assay [17], in [5] and in assay [6] was “inactive” each time. Besides, the Potency entry in assay [9], in assay [11], in [14], in [18] and in [15] was “inactive” throughout.

Regarding `CCN(CC)c1cccc(O)c1`, the Potency entry in assay [1], in assay [3], in assay [4], in assay [17], in assay [5] and in assay [6] was “inactive” in each case. Also, the Potency entry in [7], in assay [9], in assay [10], in assay [11], in assay [12] and in assay [13] was “inactive” each time. For the same compound, the Potency result in assay [14], in [15] and in [16] was “inactive” throughout. Moreover, in [2], the Potency was 11.1 µM (active).

Turning to `C[C@@H]1C[C@H]2[C@@H]3CCC4=CC(=O)C=C[C@]4(C)[C@@]3(F)[C@@H](O)C[C@]2(C)[C@@]1(O)C(=O)COC(=O)c1ccncc1`, the Potency result in assay [1], in assay [2], in assay [3], in assay [4], in assay [17] and in assay [5] was “inactive” each time. Also, the Potency result in assay [7], in [19], in assay [9], in assay [10], in assay [11] and in assay [12] was “inactive” each time. Further, the Potency entry in assay [13], in assay [14] and in [16] was “inactive” each time.

`CCCCNCCCC`: the Potency result in assay [1], in assay [2], in assay [3], in assay [4], in [5] and in assay [6] was “inactive” each time. Also, the Potency result in [7], in [19], in assay [8], in [9], in assay [10] and in [11] was “inactive” each time. In addition, the Potency result in [12], in assay [13], in assay [14], in [15] and in assay [16] was “inactive” each time.

With `O=C(Cl)c1ccc(F)c(Cl)c1`, the Potency result in assay [1], in assay [2], in [3], in assay [4], in assay [17] and in assay [5] was “inactive” each time. Moreover, the Potency entry in [6], in assay [7], in [19], in [8], in assay [9] and in assay [10] was “inactive” in each case. Further, the Potency entry in assay [11], in [12], in [13], in assay [14], in assay [15] and in assay [16] was “inactive” in each case.

Regarding `C[C@]12CC[C@H]3C(=CCc4cc(O)ccc43)[C@@H]1CCC2=O`, the Potency entry in assay [1], in assay [2], in assay [3], in [4], in [5] and in assay [7] was “inactive” each time. In addition, the Potency result in [19], in assay [8], in assay [11], in assay [12], in assay [14] and in assay [18] was “inactive” each time. For the same compound, the Potency result in [15] and in assay [16] was “inactive” in each case.
